# Screening results (PubChem)
# Only some compounds are listed: those with a hit (about 10% of all), similar ones and a draw of the others.
# HP1b chromo inh – HTS for Inhibitors of HP1-beta Chromodomain Interactions with Methylated Histone Tails | Chromobox protein homolog 1 (Homo sapiens), P83916 | AlphaScreen HP1-beta / biotin-H3K9me3 peptide binding | Potency, µM (highest dose often 114 µM), without a hit: at the highest dose activity change, negative = inhibition, most hits filed as inhibitors | 390,000 compounds, 0.56% hits | AID 540317, 2011; note: potency is the fitted concentration of half-maximal effect; nearly all actives have a fitted effect of over 70% in size
# Target sequence (P83916 whole entry, looked up): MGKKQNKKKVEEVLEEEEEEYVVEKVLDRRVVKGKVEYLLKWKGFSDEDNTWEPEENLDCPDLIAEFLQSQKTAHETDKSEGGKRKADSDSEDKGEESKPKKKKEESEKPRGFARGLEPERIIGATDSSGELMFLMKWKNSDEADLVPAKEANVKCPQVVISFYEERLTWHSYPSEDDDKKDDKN
#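 HP1-beta protein (50 nM final) preincubated 30 min at room temperature with biotinylated H3(1-18)K9me3 peptide (50 nM) in PBS pH 7.4, 0.01% Tween-20, then compound added for 30 min. AlphaScreen streptavidin donor/nickel chelate acceptor beads (10 ug/mL final), 30 min dark, luminescence read.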
# JMJD2A Tudor – qHTS Assay for Inhibitors of JMJD2A-Tudor Domain | Lysine-specific demethylase 4A (Homo sapiens), O75164 | AlphaScreen JMJD2A-Tudor / H3K4me3 peptide binding | Potency, µM (highest dose often 114 µM), without a hit: at the highest dose activity change, negative = inhibition, hits mostly inhibitors | 390,000 compounds, 4.4% hits | AID 504339, 2011; note: potency is the fitted concentration of half-maximal effect; % is set by controls: 0 for no effect and ±100 for the full control effect; nearly all actives have a fitted effect of over 50% in size
# Six1-Eya2 blk – qHTS Assay for Inhibitors of the Six1/Eya2 Interaction; Homeobox protein SIX1 (Homo sapiens) + Protein phosphatase EYA2 (Homo sapiens), …; AlphaScreen GST-Six1/His-Eya2 binding, biochemical; stronger effect = lower value; activity change, % (concentration not given with the values); 360,000 compounds, 0.56% hits; in the data active = activity change below about -65%; inconclusive = mostly about -30% to -63%; note: % is set by controls: 0 for no effect and ±100 for the full control effect
#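 AlphaScreen luminescence read after one hour at 37 °C in darkness. Pin-transferred compounds met GST-Six1 and His-Eya2 protein (5X stock 250 nM/500 nM) plus glutathione donor and Ni-chelate acceptor beads (5X, 50 ug/mL).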
# BAZ2B inh – qHTS Assay for Inhibitors of BAZ2B | Bromodomain adjacent to zinc finger domain protein 2B (Homo sapiens), Q9UIF8 | AlphaScreen BAZ2B-H3K14Ac peptide displacement | Potency, µM (series often up to 114 µM), without a hit: at the highest dose activity change, negative = inhibition, actives largely listed as inhibitors | 360,000 compounds, 4.4% hits | AID 504333, 2011; note: potency is the fitted concentration of half-maximal effect; % is set by controls: 0 for no effect and ±100 for the full control effect; nearly all actives have a fitted effect of over 60% in size
#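 Multi-concentration screen (max 110 uM) measuring displacement of acetylated histone H3 peptide from BAZ2B by AlphaScreen, using 50 nM protein, 50 nM peptide and 10 ug/mL streptavidin donor plus Ni-chelate acceptor beads.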
# CtBP-E1A blk – qHTS Assay for Inhibitors of the CtBP/E1A Interaction. AlphaScreen GST-E1A/His-CtBP binding, 1536-well; stronger effect = lower value. CtBP / adenovirus E1A interaction (AlphaScreen). 340,000 compounds, 0.49% hits. activity change, % (concentration not given with the values); in the data active = activity change below about -65%; inconclusive = mostly about -30% to -63%; note: % is set by controls: 0 for no effect and ±100 for the full control effect
#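 Homogeneous bead-based format: GST-tagged E1A captured on glutathione donor beads, His-tagged CtBP on nickel acceptor beads; compounds precede bead addition by 2 h at 37 °C.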
# G9a block – qHTS Assay for Inhibitors of Histone Lysine Methyltransferase G9a; Histone-lysine N-methyltransferase EHMT2 (Homo sapiens), Q96KQ7; G9a H3K9 monomethylation, AlphaScreen, 2 h; Potency, µM (highest dose often 102 µM), for inactives: at the highest dose activity, negative = inhibition, most hits filed as inhibitors; 350,000 compounds, 8.8% hits; note: potency is the fitted concentration of half-maximal effect; % is set by controls: 0 for no effect and ±100 for the full control effect; nearly all actives have a fitted effect of over 75% in size
# Target sequence (Q96KQ7 913-1193 limits assumed): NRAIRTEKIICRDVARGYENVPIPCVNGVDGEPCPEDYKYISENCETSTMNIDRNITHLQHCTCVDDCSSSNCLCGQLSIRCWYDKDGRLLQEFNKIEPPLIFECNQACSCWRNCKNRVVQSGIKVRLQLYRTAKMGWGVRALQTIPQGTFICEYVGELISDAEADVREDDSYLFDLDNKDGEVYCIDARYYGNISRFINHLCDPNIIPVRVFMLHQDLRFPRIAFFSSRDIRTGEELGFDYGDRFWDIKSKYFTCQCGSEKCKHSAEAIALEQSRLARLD
#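 G9a (20 nM) was preincubated 15 min with compound, then reacted 2 h at room temperature with 500 nM biotin-H3K9 peptide and 20 µM SAM. Monomethyl-H3K9 detected by AlphaScreen using anti-H3K9me1 antibody.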
# * marks the source's active call; other numbers are inactive results; ? = inconclusive; / = not tested or not shown; [ ] = remark or other dose. Unless noted, calls come from the whole dose curve; as a rule, active = well fitted inhibition curve with a large enough effect; inconclusive = small, poorly fitted or top-dose-only effect; inactive = no such curve, though single readings can be large or run the other way.
SMILES,HP1b chromo inh,JMJD2A Tudor,Six1-Eya2 blk,BAZ2B inh,CtBP-E1A blk,G9a block
COC(=O)c1cnc(NNC(=O)c2ccc([N+](=O)[O-])cc2)nc1C(F)(F)F,10%,-22%,12,3%,4,2%
CN1CCN(c2oc(-c3ccccc3F)nc2S(=O)(=O)c2ccc(Cl)cc2)CC1,-35%,?,-13,35µM*,-17,/
Cc1ccc(Oc2nc3ccccn3c(=O)c2/C=C(\C#N)c2nc3ccccc3s2)c(C)c1,55%,2%,/,-2%,/,2.5µM*
CC1CC(C)CN(c2oc(Cc3ccccc3)nc2C#N)C1 (centres undefined),?,?,?,14µM*,?,11µM*
O=C1ON=C(c2ccccc2)/C1=C/c1ccco1,12%,-36%,-14,40µM*,23,32µM*
COc1cccc(/C=N/n2c(SC)nnc2-c2ccccc2)c1O,24%,-31%,-6,?,-1,8.9µM*
COc1ccc(N2C(=O)[C@@H]3[C@H](C2=O)[C@H](C(C)=O)N2c4ccccc4C=C[C@@H]32)cc1,-4%,-7%,3,?,0,8.9µM*
CC(=O)Nc1nonc1-c1nnc(SCC(=O)Nc2cc(C)cc(C)c2)n1-c1ccccc1,33%,-9%,/,-7%,/,-30%[59 µM]
CN(C)CCNc1ccc2nnn3c4ccc(O)cc4c(=O)c1c23,30%,-25%,-77*,/,0,/
CCOC(=O)/C(=N/Nc1ccccc1)c1csc(Nc2ccccc2)n1,-18%,?,-14,?,-7,?
COc1ccc(NC(=O)COC(=O)Cn2cnc3ccccc32)cc1,28%,-3%,4,/,24,/
O=C(O)Cc1cccc(OCCCN(Cc2cccc(C(F)(F)F)c2Cl)CC(c2ccccc2)c2ccccc2)c1,/,/,/,/,/,18µM*
Cc1ccc(S(=O)(=O)N2[C@H](CC(=O)c3cccc4ccccc34)OC[C@@H]2C)cc1,/,/,5,/,-1,/
Cn1c(=O)c2c(nc(N3CCOCC3)n2Cc2ccc(Br)cc2)n(C)c1=O,31%,-12%,/,-8%,/,-38%[59 µM]
Cc1ccc(S(=O)(=O)c2cc(O)ccc2O)cc1C,-35%,-21%,-3,-9%,/,50µM*
Cc1occc1C(=O)Nc1cc(S(=O)(=O)N2CCOCC2)ccc1OC(C)C,4%,-11%,-4,-1%,-4,17%[59 µM]
COc1ccc(/C=N/NS(=O)(=O)c2ccc(F)cc2)cc1COc1cc(F)ccc1[N+](=O)[O-],45%,-9%,-4,-19%,10,6.3µM*
CCOC(=O)CCCn1nc(C)n2c(cc3sccc32)c1=O,29%,-8%,19,0%,23,4%[59 µM]
CC(=O)Nc1ccc(S(=O)(=O)Nc2cccc(-n3cnnn3)c2)cc1,30%,-12%,0,-13%,8,-7%
COc1ccc(Cn2cc(CN3CC(N4CCCC4)CS3(=O)=O)nn2)cc1 (centres undefined),/,/,1,/,5,/
CCC(C)c1ccc(OCC(=O)Nc2cccc3ccc(C)nc23)cc1 (centres undefined),64%,39%,/,66%,/,78%[59 µM]
O=C1NC(Cc2ccccc2)c2nc3cc(F)c(F)cc3c(=O)n2-c2ncccc21 (centres undefined),/,/,-4,/,-15,/
CCCCN1C(=O)C(NC(C)=O)c2cc(Br)ccc21 (centres undefined),37%,-2%[57.1 µM],4,-8%,0,2.5µM*
Cc1ccc2nc(-c3ccc(NC(=O)C(F)(F)F)cc3)sc2c1,33%,-2%,/,4%,/,-37%[59 µM]
Cc1ccc(NS(=O)(=O)c2cc(C(=O)Nc3cccnc3)ccc2C)cc1,11%,?,0,-30%,8,79µM*
SMILES,HP1b chromo inh,JMJD2A Tudor,Six1-Eya2 blk,BAZ2B inh,CtBP-E1A blk,G9a block
CCCOc1ccc(C(=O)CCCC(=O)c2ccc(OCCC)cc2)cc1,48%,12%,6,44%,10,/
Cc1ccc(C(c2sc3nc(-c4ccco4)nn3c2O)N2CCCCC2)cc1 (centres undefined),-1%,-17%,/,-33%,/,-41%[59 µM]
Cc1ccccc1C(=O)Nc1ccc(C(=O)OCc2cc(=O)n3c4c(sc3n2)CCCC4)cc1,33%,-11%,/,-13%,/,?
CC1(C)C(=O)Nc2ccccc2N1C(=O)COc1ccccc1C#N,-22%,?,0,/,-1,/
Cc1cccc(OCCCSc2nc(-c3ccc(C(C)(C)C)cc3)nc3cc(=O)[nH]n23)c1C,1%,25µM*,/,56µM*,/,7%[59 µM]
COC(=O)CN1C(=O)CSc2ccc(S(=O)(=O)N3CCOCC3)cc21,54%,2%,/,0%,/,?
COc1cc(OC)c(NS(=O)(=O)c2ccc3c(c2)CCCN3C(C)=O)cc1Cl,24%[57 µM],-13%,/,1%,/,0%[59 µM]
CC1(O)N(CCC(=O)Nc2cccc(F)c2)C(=O)OC12CCCCC2 (centres undefined),18%,-9%,1,-13%,-15,-28%
Oc1ccc2[nH]cnc2c1CN1CCCCC1,24%,4%,-3,11%,-2,5.6µM*
Cc1ccc2c(c1)NC(=O)C(CC(=O)NCCCN1CCc3ccccc3C1)O2 (centres undefined),15%,-36%,-4,-4%,0,50µM*
CC1(C)CC(N2CCCC2)=CC(=[N+]2CCCC2)C1,-1%,-15%,5,79µM*,5,?
CCOC(=O)N1CCN(CC(=O)c2c[nH]c3ccc(F)cc23)CC1,/,/,/,4%,/,50µM*
c1ccc2c(c1)OC(CCCN1CCCCC1)c1ccccc1S2 (centres undefined),5%,-24%,-3,1%,-11,3%[59 µM]
Cc1cccc(C)c1NC(=O)c1sccc1SCc1cccc(C(F)(F)F)c1,75%,1%,14,10%,9,?
COc1ccccc1CNCC(O)Cn1c2ccccc2c2ccccc21 (centres undefined),11%,-35%,-2,-33%,-17,-53%[59 µM]
NS(=O)(=O)c1cccc(NC(=O)COC(=O)Cc2ccc(S(=O)(=O)N3CCCCC3)s2)c1,38%,-26%,-1,?,8,45µM*
